# Screening data deposited in PubChem BioAssay by several laboratories.
# This is a sample that favours compounds with a hit; in the whole collection about 4% have one here.
# GDH-TPI counter-1: GDH-TPI coupling enzyme inhibitors, primary screen, artefact control for M. tuberculosis FBA inhibitor project, biochemical, absorbance, full deck. GDH-TPI coupled enzyme counterscreen, NADH absorbance. inhibition, % at 4.8 µM. 360,000 tested, 1.2% active. AID 588335, 2011; in the data active = inhibition above about 30%;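 note: 0% = DMSO wells and 100% = wells lacking the enzyme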
# MazF activator: activators of E. coli MazEF toxin-antitoxin RNase, primary screen, biochemical, fluorescence, uHTS; FAM/BHQ RNA-DNA oligo cleavage fluorescence, 5 h; activation, % at 20 µM; 350,000 tested, 0.32% active; in the data active = activation above about 50%
# Target sequence (P0AE70 whole entry, looked up): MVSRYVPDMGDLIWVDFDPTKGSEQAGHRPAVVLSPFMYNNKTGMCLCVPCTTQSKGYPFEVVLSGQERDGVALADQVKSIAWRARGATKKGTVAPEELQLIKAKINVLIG
# Mtb betalactam: beta-lactam sensitization of Mtb H37Rv, H37Rv; M. tuberculosis H37Rv growth with meropenem, percent inhibition; inhibition, % at 25 µM; 330,000 tested, 0.27% active; call rule not given here;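 note: growth measured after seven days incubation then overnight dye step; 0% = bacteria only wells and 100% = bacteria with antibiotic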
# CCHF vOTU inh: CCHFV vOTU protease inhibitors, primary screen, biochemical, Pep-AMC substrate, fluorescence; inhibition, % at 11.5 µM; 370,000 tested, 0.55% active; in the data active = inhibition above about 30%; note: 0% = vehicle wells with enzyme and 100% = no enzyme wells
# Mtb FBA inh: Mtb FBA enzyme inhibitors, primary screen, biochemical, fluorescence, strain H37Rv | Fructose-bisphosphate aldolase (Mycobacterium tuberculosis (strain ATCC 25618 / H37Rv)), … | purified M. tuberculosis FBA, fluorescence read-out | inhibition, % at 1 µM | 360,000 tested, 2.3% active | AID 588726, 2011;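 note: 0% = vehicle and 100% = reference inhibitor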
# Target sequence (P9WQA3 whole entry, looked up): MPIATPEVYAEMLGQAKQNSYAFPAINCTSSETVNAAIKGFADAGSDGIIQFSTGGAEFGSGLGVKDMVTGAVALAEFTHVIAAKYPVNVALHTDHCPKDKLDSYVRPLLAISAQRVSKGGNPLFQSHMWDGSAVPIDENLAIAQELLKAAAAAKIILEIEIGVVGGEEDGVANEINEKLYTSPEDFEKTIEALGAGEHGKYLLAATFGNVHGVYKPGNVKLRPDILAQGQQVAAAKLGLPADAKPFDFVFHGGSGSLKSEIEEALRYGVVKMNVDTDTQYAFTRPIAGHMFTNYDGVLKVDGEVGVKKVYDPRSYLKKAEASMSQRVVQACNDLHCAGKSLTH
# Mtb FBA confirm: M. tuberculosis aldolase blockers, biochemical, fluorescence, strain H37Rv, confirmation; shares compounds with Mtb FBA inh; 5,600 tested, 78% active; inhibition, % at 1 µM; purified M. tuberculosis FBA, fluorescence read-out;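 note: 0% = vehicle wells and 100% = reference inhibitor wells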
# GDH-TPI counter-2: GDH-TPI coupling enzyme inhibitors, artefact control for M. tuberculosis FBA inhibitor project, biochemical, fluorescence, high throughput | shares compounds with Mtb FBA inh | GDH-TPI coupled enzyme counterscreen | 5,600 tested, 81% active | inhibition, % at 1 µM; in the data active = inhibition above about 10%
# Starred values were filed as active, the others as inactive; x = no result shown; + = active, no number. Cut-off read from the data, not from the text of the source, unless noted: active = inhibition above about 27%; inactive = the rest.
SMILES,GDH-TPI counter-1,MazF activator,Mtb betalactam,CCHF vOTU inh,Mtb FBA inh,Mtb FBA confirm,GDH-TPI counter-2
c1ccc(CNc2c(-c3cccc(SC4CCCCC4)c3)nc3ccccn23)cc1,15.6,3.3,7.6,-4.2,46.5*,99.9*,65.1*
OCc1ccccc1-c1cnc2cccnn12,8.8,x,x,-147.8,105.4*,113.3*,86.5*
CCN(CC)S(=O)(=O)c1ccc(N2CCOCC2)c(NC(=O)Cc2cccc3ccccc23)c1,-8.6,-2.1,3.7,11.3,0.8,x,x
NC(=O)c1ccccc1NC(=O)/C=C/C(=O)O,-1.2,6.4,-6.2,-30.4,50.4*,56.6*,48.5*
COc1ccc2c(c1)oc(=O)c1ccccc12,4.9,0.1,-1.4,-72.3,87.6*,40.8*,31.0*
COCCn1c(=N)c(S(=O)(=O)c2ccc(Br)cc2)cc2c(=O)n3ccccc3nc21,3.1,3.9,0.9,-5.5,4.5,x,x
N#Cc1nc(-c2ccccc2)oc1N1CCN(C(=O)c2ccco2)CC1,18.9,-5.6,8.3,-22.2,67.6*,40.5*,32.2*
O=C(O)/C=C/c1cn(-c2ccccc2)nc1-c1cc2ccccc2o1,8.6,-10.7,86.9,-20.5,90.6*,+,156.8*
CCN1CCSc2ccc(C(=O)NCc3cc(Br)ccc3OC)cc21,-7.3,-0.2,-8.1,-23.1,36.6*,101.6*,75.8*
Cc1ccc(NC(=O)COC(=O)c2cccc(C)c2[N+](=O)[O-])cc1S(=O)(=O)N1CCCCC1,3.5,-9.9,1.6,6.5,2.6,x,x
O=C(NCC1CC1)c1ccc(-c2cn[nH]c2)c2ccoc12,6.2,x,x,-11.2,27.3*,42.7*,31.1*
CCCCC[n+]1cccc2c3ccccc3ccc21,8.7,7.4,9.5,-100.7,100.4*,85.2*,60.8*
Cc1ccc(C(=O)C2CCN(CC(=O)NC(C)C)CC2)cc1,x,x,x,3.2,x,x,x
CCCCOc1ccc(C(=O)N/C(=C/C=C/c2ccccc2)C(=O)NCCCO)cc1,25.9,3.8,-1.2,7.3,1.3,x,x
O=C(O)C(Oc1ccc2c(c1)oc(=O)c1ccccc12)c1ccccc1 (stereo not given),9.4,-4.9,-2.4,-79.8,92.1*,36.9*,30.3*
COc1ccc(C2CC(=O)Oc3c2c(=O)n(C)c2ccccc32)c(OC)c1OC (stereo not given),3.2,-1.6,-2.8,1.7,36.9*,-21.5,-18.6
Cc1ccccc1N(C(=O)c1snc(C(N)=O)c1N)C(C(=O)NC1CCCC1)c1ccco1 (stereo not given),10.3,10.2,x,-29.2,37.0*,134.0*,98.4*
CN(C)CCCNC(=O)c1cc2sc3ccccc3c2s1,2.6,13.7,-8.9,-0.8,3.1,x,x
Cc1ccc(-c2cc(=O)c3ccccc3[nH]2)cc1,-0.4,4.8,-8.8,-1.1,2.6,x,x
COc1ccccc1NS(=O)(=O)c1cccc(NC(=O)NCCCl)c1,2.9,-12.4,-6.9,-9.1,0.0,x,x
Cc1cc(N=Nc2ccc(C)c(N=Nc3cc(C)c(N)cc3N)c2)c(N)cc1N,7.4,-5.2,8.7,6.7,-7.8,x,x
Cc1ccccc1C=Nc1ccccc1C(N)=O,8.0,-4.1,-3.5,-91.5,49.6*,71.5*,57.1*
Cc1ncc2c(n1)NC(=O)NC2,9.9,2.9,x,5.6,1.4,x,x
C=CCn1c(-c2ccc(OC)cc2)nc2ccccc21,-9.1,-0.2,-7.7,2.5,9.1,x,x
Cn1c(=O)c2cc(NC(=O)CCc3ccc4c(c3)OCO4)ccc2n1Cc1ccc(F)cc1,5.4,x,x,-36.9,85.1*,47.7*,21.0*
SMILES,GDH-TPI counter-1,MazF activator,Mtb betalactam,CCHF vOTU inh,Mtb FBA inh,Mtb FBA confirm,GDH-TPI counter-2
O=C(Nc1ccccn1)Nc1ccccc1Cl,-2.5,-17.5,0.9,11.2,0.7,x,x
O=C(O)c1ccc(-c2nc3ccccc3s2)o1,42.0*,-5.2,-6.0,-12.7,43.8*,35.0*,29.4*
CC(=O)c1ccc(N(C)C)cc1,24.9,-2.6,-6.3,-1.1,0.2,x,x
CC(C)CN1C(=O)C[C@]2(C(=O)N(C)c3ccc(NS(=O)(=O)C4CCCCC4)cc32)C1c1ccccc1 (stereo not given in full),x,x,x,4.8,x,x,x
CCOc1cc(C(=O)N/N=C/c2cn(-c3ccccc3)nc2-c2cc3ccccc3o2)cc(OCC)c1OCC,-8.8,-10.4,x,-4.1,0.4,x,x
COc1ccc(OC)c(/C=N/NC(=O)c2c(C)nc3ccc(C)cn23)c1,29.6,3.2,8.3,-124.5,77.8*,104.6*,88.4*
COC(=O)C1=CN(CCOC23CC4CC(CC(C4)C2)C3)C=C(C(=O)OC)C1c1ccsc1,-0.9,2.6,-2.9,-60.3,62.6*,100.8*,85.3*
CC1CCc2sc(C(=O)NC3CCCCC3)cc2C1 (stereo not given),3.5,-7.3,-6.6,-0.9,3.0,x,x
O=C(CCS(=O)(=O)c1ccc(Br)cc1)N1CCCCCC1,1.5,-12.5,1.8,-0.7,3.1,x,x
CCOC(=O)COc1ccc(-c2nnc(-c3ccccc3)o2)cc1,7.0,6.9,99.8,3.4,58.9*,41.5*,34.7*
O=C(NCc1ccc(Cl)cc1Cl)C1CC(=O)N(Cc2ccccc2)C1 (stereo not given),-0.6,4.5,-9.9,-11.4,0.2,x,x
Nc1c(C(=O)Nc2nc3ccccc3s2)sc2nc(-c3cccs3)ccc12,35.2*,-53.0,8.1,x,52.4*,123.0*,114.3*
CCOC(=O)N1CCN(C(=O)Nc2cccc3ccccc23)CC1,-4.9,9.1,3.6,-18.8,31.3*,169.6*,155.6*
Cc1ccc2nc(C(C)(C)C)c(Cc3cccc(F)c3)n2c1,x,x,x,5.9,36.2*,199.9*,172.2*
Cc1ccc(-c2nn(-c3ccccc3)cc2C2CC(c3cccs3)=NN2C(=O)CCC(=O)O)cc1 (stereo not given),1.5,-35.1,-4.4,24.4,4.8,x,x
COCCCNC(=O)C[C@H]1C[C@@]2(C(=O)OC)C(=C[C@H](C(C)C)O[C@@H]2C2CC2)N(Cc2cccc3ccccc23)C1=O,x,x,x,3.0,x,x,x
Cc1ccc(-c2cc3nc(-c4ccccc4)cc(NCCCO)n3n2)cc1,12.5,-26.2,x,-41.5,83.2*,72.0*,54.3*
Cc1oc2cc3oc(=O)c(CC(=O)N[C@H](C(=O)N[C@@H](C(=O)O)c4ccccc4)C(C)C)c(C)c3cc2c1C,22.6,-3.0,1.9,-11.6,9.2,x,x
CCOC(=O)c1cc2c(=O)n3ccccc3nc2n(C(C)C)c1=NC(=O)c1c(-c2ccccc2Cl)noc1C,-1.2,-29.1,6.5,-11.3,17.6,x,x
CCOC(=O)CCc1c(C)c2ccc(OCc3cc([N+](=O)[O-])ccc3OC)c(C)c2oc1=O,x,x,-4.5,-11.9,x,x,x
Cc1cc(=O)oc2cc(OCC(=O)OCC(=O)Nc3ccccc3C(C)C)ccc12,10.0,13.3,3.4,-26.6,25.5,x,x
